# The sample as a whole holds a higher share of hits than the screen did.
# Sm TGR inh = inhibitors of Schistosoma mansoni thioredoxin glutathione reductase | Q962Y6 | AID 485364 | hit rate 3% among 360,000 | purified TGR, DTNB reduction, TNB absorbance 405 nm | Potency, µM (top dose mostly 114 µM), for inactives: top-dose activity change, negative = inhibition, most hits filed as inhibitors; further: potency means the concentration at half of the fitted maximal effect; on the % scale 0 is the no-effect control and ±100 the full control effect; nearly all actives have a fitted effect of over 60% in size
#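 Kinetic colorimetric format: TGR-catalysed, NADPH-driven DTNB reduction monitored via TNB absorbance. Enzyme dispensed at 20 nM; compound exposure 15 min at room temperature before reaction start.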
# CHX counter = affects cycloheximide protein synthesis inhibition readout, counter-screen; AID 2314; cell reporter, cycloheximide protein synthesis inhibition counterscreen; max response, %; hit rate 12% among 300,000; in the data active means max response mostly above about 13%, no sharp cut-off; inactive means mostly below about 14%; further: read at 38.3 µM for the half of the compounds with a filed dose; 0% is about no effect
# Shiga inhibitor = inhibitors of Shiga toxin in Vero cells | Vero cells, Shiga toxin protein synthesis inhibition reporter | inhibition, % at 38.7 µM | hit rate 9.2% among 290,000; in the data active means inhibition mostly above about 28%, no sharp cut-off; inactive means mostly below about 43%; further: 0% is about no effect
# Giardia FBPA inh = blocks Giardia fructose-bisphosphate aldolase activity | A8B2U2 | purified Giardia FBPA | Potency, µM (series often up to 59.6 µM), without a hit: at the top dose activity, negative = inhibition, hits mostly inhibitors | hit rate 0.71% among 290,000; further: potency means the concentration at half of the fitted maximal effect; on the % scale 0 is the no-effect control and ±100 the full control effect; nearly all actives have a fitted effect of over 55% in size
#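 40 nM FBPA preincubated 10 min at RT with compound (up to 57.5 uM final), then substrate plus GAPDH/TPI/NAD/arsenate coupling and diaphorase/resazurin added. Fluorescence read after 20 min at RT, 525/598 nm.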
# LmPK inhibitor = inhibitors of Leishmania mexicana pyruvate kinase | AID 1721 | hit rate 0.37% among 290,000 | purified LmPK, Kinase-Glo ATP luminescence, 1 h | Potency, µM (highest dose often 57.5 µM), without a hit: top-dose activity change, negative = inhibition, actives largely listed as inhibitors; further: potency means the concentration at half of the fitted maximal effect; on the % scale 0 is the no-effect control and ±100 the full control effect
# Target sequence (Q27686 whole entry, looked up): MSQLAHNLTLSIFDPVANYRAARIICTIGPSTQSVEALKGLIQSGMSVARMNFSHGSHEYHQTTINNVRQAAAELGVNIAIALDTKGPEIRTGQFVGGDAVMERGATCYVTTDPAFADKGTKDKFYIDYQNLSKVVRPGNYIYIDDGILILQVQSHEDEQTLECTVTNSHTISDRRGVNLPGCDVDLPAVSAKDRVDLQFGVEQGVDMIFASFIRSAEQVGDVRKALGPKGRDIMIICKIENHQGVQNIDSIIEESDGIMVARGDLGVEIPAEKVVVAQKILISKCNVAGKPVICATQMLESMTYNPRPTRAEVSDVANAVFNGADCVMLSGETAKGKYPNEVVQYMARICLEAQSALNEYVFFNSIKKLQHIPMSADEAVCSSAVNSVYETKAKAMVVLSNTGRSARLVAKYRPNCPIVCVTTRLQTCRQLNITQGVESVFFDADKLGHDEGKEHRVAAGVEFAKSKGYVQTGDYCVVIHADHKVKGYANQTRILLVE
#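 Screened at intermediate enzyme activity to detect both inhibitors and activators: LmPK at 0.1 nM, with a 0.5 nM enzyme column as activation reference. PEP 0.5 mM, ADP 0.1 mM; ATP detected by luminescence after 1 h.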
# Tb PYK inh = blocks Trypanosoma brucei pyruvate kinase | TbPYK enzyme, Kinase-Glo Plus ATP luminescence, 45 min | Q57TT1 | hit rate 0.12% among 410,000 | Potency, µM (doses to about 76.8 µM), inactives show at the top dose activity, negative = inhibition, actives largely listed as inhibitors; further: potency means the concentration at half of the fitted maximal effect; on the % scale 0 is the no-effect control and ±100 the full control effect; nearly all actives have a fitted effect of over 50% in size
#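 TbPYK + substrate in 50 mM TEA pH 7.2, 100 mM KCl, 10 mM MgCl2, 0.05% BSA, 0.01% Tween-20; cpd pinned; ADP 130 uM final; 45 min RT; Kinase-Glo Plus 10 min; luminescence endpoint.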
# Starred values were filed as active, the others as inactive; ? = inconclusive; / = not tested or not shown. Unless noted, the call rests on the fitted dose curve; in most records, active means well fitted curve in the direction sought with a large enough effect; inconclusive means small, poorly fitted or top-dose-only effect, or another doubt; inactive means no such curve, though single readings can be large; an effect the other way counts as inactive or inconclusive.
SMILES,Sm TGR inh,CHX counter,Shiga inhibitor,Giardia FBPA inh,LmPK inhibitor,Tb PYK inh
COc1cc(C2c3cc(O)c(OC)cc3CC(C(=O)O)C2CO)ccc1O (configuration not stated),/,/,/,/,/,-6.4%
COc1ccc(CC(=O)Nc2nc(-c3cc(OC)ccc3OC)cs2)cc1,17.6%,5.0,-4.5,-7.0%,2.8%,4.1%
COc1ccccc1NC(=S)Nc1ccc2cn[nH]c2c1,?,15.5*,46.6*,?,0.4%,0.6%
COc1ccc(-c2noc(C3CCCN(C(=O)c4ccccc4)C3)n2)cc1 (configuration not stated),-5.3%,32.3*,43.3*,4.4%,-2.5%,-5.7%
O=C(Nc1ccc(NC(=O)c2cccs2)cc1)c1ccco1,2.0%,30.8*,36.0,8.0%,-13.0%,-2.2%
COc1cc(/C=N/Nc2ccc3ccccc3c2)ccc1OC(=O)c1ccco1,-26.9%,28.8*,40.8*,-17.3%,0.5%,3.1%
Cc1cccc(/C=N/Nc2nncc3ccccc23)c1,-10.7%,24.1*,47.3*,-8.4%,?,-13.0%
CC(C)C(=O)NCCc1c[nH]c2ccccc12,-5.3%,5.5,2.3,-3.2%,-0.3%,-10.5%
CCC1(C)NC(=O)N(/N=C/c2ccc(C)s2)C1=O (configuration not stated),5.4%,45.6*,46.6*,5.1%,2.2%,11.7%
O=C(CSc1nnc2ccc3ccccc3n12)Nc1ccccc1Cl,-11.8%,/,/,/,/,-1.5%
CC(=O)Nc1nc(-c2ccc(Br)s2)cs1,3.3%,25.1*,62.5*,-13.5%,3.1%,-0.9%
O=C(CSc1nc(N2CCOCC2)nc(N2CCOCC2)n1)Nc1cccc(C(F)(F)F)c1,-11.4%,-3.7,-2.9,5.5%,4.7%,2.0%
Cc1ccc(NC(=O)CNCc2cccs2)cc1Br,-5.9%,25.8*,52.4*,?,-0.3%,11.7%
O=C(Nc1ccc(F)cc1)N1CCN(c2ncccn2)CC1,0.0%,-1.9,22.0,-4.1%,-9.8%,-13.1%
O/N=C/c1ccnc(SCc2ccc(Cl)cc2)n1,12.2%,51.2*,74.7*,21.2%,-1.1%,3.0%
COc1ccc(CCNC(=O)CCCn2c(=O)c3ccccc3n(Cc3ccccc3C#N)c2=O)cc1OC,-2.1%,/,/,/,/,3.4%
CCCC(=O)NC(=S)Nc1cccc2c(O)cccc12,14.1µM*,0.5,11.4,-24.0%,-0.2%,-18.2%
CN(C)S(=O)(=O)c1ccc(C(=O)Nc2ccc(CCC(=O)N3CCCC3)cc2)cc1,-5.3%,-2.5,-3.6,-6.5%,2.2%,-5.7%
Cc1ccccc1-c1nc2sc(-c3ccccc3)cc2c(=O)o1,10.3%,2.0,19.4,1.2%,1.7%,8.7%
CCC(=O)N1c2ccc(S(=O)(=O)CCC(=O)NC3CCCC3)cc2CC1C (configuration not stated),?,-2.5,-12.8,2.2%,0.4%,-2.0%
CNc1cncc(-c2cccc(OC)c2F)n1,/,/,/,/,/,-5.2%
CCN1C(=O)CC(N2CCOCC2)C1=O (configuration not stated),-10.0%,-0.5,-13.2,3.1%,3.0%,2.5%
CCOC(=O)Cc1csc(NC(=O)c2cnc3sc(C)cn3c2=O)n1,-13.9%,42.7*,88.3*,/,-0.1%,-1.6%
CCC(=O)Nc1ccc2nc(SCc3ccc(C)cc3)sc2c1,7.8%,/,/,/,/,1.9%
CCn1c(/C=C/c2c(C)[nH]c3ccccc23)nc2ccccc2c1=O,0.5%,6.5,10.0,8.8%,3.7%,-6.3%
FC(F)(F)c1ccccc1/C=N/N1CCN(Cc2ccccc2)CC1,-10.4%,36.2*,109.0*,-4.6%,-3.8%,5.4%
NC(=O)c1cnn(-c2ccc3ccccc3c2)c1N,0.5%,23.6*,38.7,-4.9%,0.2%,11.4%
Cc1[nH]n(-c2ccccc2)c(=O)c1N=Nc1ccc(F)cc1,0.0%,13.2*,30.6,?,1.9%,1.6%
